Source: PubChem BioAssay (ICCB-Longwood Screening Facility, Harvard Medical School)
Rows were chosen to be rich in hits. Some 1.4% of all compounds tested hit in one or more screens of this group.
Polio RdRp inh – poliovirus RdRp elongation inhibitors, primary screen, biochemical, fluorescence polarization, total intensity; AID 588519, 2011; actives 0.66% (n = 150,000); poliovirus polymerase elongation; hits give low values; % elongation, % (compound at 16.7 µg/mL); Genome polyprotein (Poliovirus type 1 (strain Mahoney)), P03300; in the data active means % elongation below about 90%
Target sequence (P03300 1749-2209 limits assumed): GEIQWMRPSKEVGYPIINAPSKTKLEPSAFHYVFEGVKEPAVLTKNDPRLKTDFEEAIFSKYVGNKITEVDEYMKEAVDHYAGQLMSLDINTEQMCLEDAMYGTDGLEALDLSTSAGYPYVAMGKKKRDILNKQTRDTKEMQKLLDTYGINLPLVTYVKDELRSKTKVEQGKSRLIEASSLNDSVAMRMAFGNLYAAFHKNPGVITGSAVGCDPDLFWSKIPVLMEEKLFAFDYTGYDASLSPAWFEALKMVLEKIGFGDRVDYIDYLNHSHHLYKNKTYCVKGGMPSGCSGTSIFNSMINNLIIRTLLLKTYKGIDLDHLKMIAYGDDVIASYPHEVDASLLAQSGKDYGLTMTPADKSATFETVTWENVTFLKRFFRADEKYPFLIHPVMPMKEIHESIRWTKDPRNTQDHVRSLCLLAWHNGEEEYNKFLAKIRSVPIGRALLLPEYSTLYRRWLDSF
MenB inh – M. tuberculosis MenB inhibitors, primary screen, biochemical, absorbance | 1,4-dihydroxy-2-naphthoyl-CoA synthase (Mycobacterium tuberculosis (strain ATCC 25618 / … | MenB enzyme assay, absorbance read-out | inhibition, % (test concentration not listed) | actives 0.43% (n = 100,000) | AID 540299, 2011; in the data active means inhibition above about 21%, passing the limit was not always enough
Mtb MbtI inh – MbtI salicylate synthase inhibitors, primary screen, biochemical, fluorescence intensity | P9WFX0 | purified MbtI enzyme, fluorescence intensity read-out | inhibition, % (concentration not given with the values) | actives 0.89% (n = 100,000) | AID 493033, 2011; in the data active means inhibition mostly above about 56%, no sharp cut-off; inactive means mostly below about 77%
AID504770 – growth inhibition of E. coli YBA685, primary screen, V. cholerae RctB inhibitors; z-score (no concentration beside the values); AID 504770, 2011; E. coli YBA685 rctB-dependent plasmid, OD600 growth, 3 h; hits give low values; actives 0.27% (n = 130,000); in the data active means z-score below about -2, passing the limit was not always enough
* marks the source's active call; other numbers are inactive results; . = not tested or not shown; ! = a repeat was not active.

SMILES	Polio RdRp inh	MenB inh	Mtb MbtI inh	AID504770
COc1ccc(-c2noc(-c3ccc(NC4CCCC4)c([N+](=O)[O-])c3)n2)cc1OC	79.0*	.	.	.
c1ccc(CN(CCN(Cc2ccccn2)Cc2ccccn2)Cc2ccccn2)nc1	104.0	29.8*	-14.3	.
O=C(O)Cn1cc(C=C2C(=O)NC(=O)NC2=O)c2ccccc21	111.0	-248.8	.	-0.25
CC1=C(/C=C/C(C)=C/C=C/C(C)=C\C(=O)O)C(C)(C)CCC1	101.0	49.8*!	-11.6	-0.05
S=C(Cc1ccc2c(c1)OCCO2)N1CCOCC1	83.0*	-49.0	92.3*	-0.1
CC(C)Sc1nnc2sc3ccccc3n12	102.0	.	6.5	0.4
CNc1nc(SCC(=O)OC)nc(N2CCOCC2)n1	104.0	55.9*	2.5	1.15
O=C1C=CC(=O)N1c1ccc(C(F)(F)F)cc1	.	.	.	-1
CCCCC(=O)/C=C/C=C\CCCCCCCC(=O)O	99.0	5.0	.	.
CSC(=NC(C)C)NC#N	102.0	-0.2	3.8	-0.55
C=CCN1C(=O)/C(=C\c2ccc(O)c(OC)c2)C(=O)NC1=S	102.0	-71.9	35.0	-0.9
CN(C)CCC(=O)c1ccc2c(c1)OCO2	102.0	19.1	61.9	-0.25
CC(=O)c1cccc(NC(=O)c2oc3c(c2C)-c2nn(Cc4ccc(Cl)cc4)cc2CC3)c1	93.0	.	.	.
Cc1cccc(N2CCN(C(=O)Nc3cn(CC(C)C)c(=O)c4ccccc34)CC2)c1C	98.0	.	.	.
COc1cccc(C2=NS(=O)(=O)N(C)C(C(=O)Nc3cccc(O)c3)=C2)c1	-16.0*	.	.	.
COCc1nc(OC)c2c(C)c(C(=O)O)sc2n1	105.0	-16.2	2.2	-0.7
O=C1C=CC(=NS(=O)(=O)c2ccc(C(=O)O)cc2)C=C1	99.0	12.7	90.6*	-0.55
S=c1n(CN2CCOCC2)c2ccccc2n1-c1ccccc1	72.0*	-6.9	99.0*	0.2
CCCNC(=O)CSc1n[nH]c(=S)s1	101.0	-23.2	56.9*	0.95
O=C1CSc2ccccc2N1Cc1n[nH]c(=S)n1Cc1ccccc1	99.0	-29.9	56.3*	-0.4
O=C1C=CC(=O)N1c1ccccc1C(F)(F)F	101.0	.	98.5*	-2.5*
CCN(CC)CCNc1nc2c(c(=O)n(C)c(=O)n2C)n1CCc1ccccc1	103.0	22.7*	19.1	2.25
CCOC(=O)c1cccc(NC(=O)c2oc3c(c2C)-c2nn(CC)cc2CC3)c1	64.0*	.	.	.
CCCNC(=O)Nc1cn(CC(C)C)c(=O)c2ccccc12	16.0*	1.3	120.0	-0.9
Cc1noc(C)c1C(=O)NCC(c1ccccc1Cl)c1c[nH]c2ccccc12 (configuration not stated)	.	-29.6	0.3	0.1
SMILES	Polio RdRp inh	MenB inh	Mtb MbtI inh	AID504770
Cc1cccc(C)c1OCc1nc2c3cnn(-c4ccccc4F)c3ncn2n1	75.0*	.	.	.
NC(=O)/C=C/C(=O)Nc1ccccc1Cl	101.0	-60.4	100.2*	0.25
O=C(NCCc1ccc(O)c(O)c1)C(F)(F)F	101.0	.	84.9*	0.6
Cc1ccc(Cn2ncc3c(Nc4ccc(C)cc4)ncnc32)cc1	.	.	.	0.25
CCOC(=O)C(Nc1cccc(F)c1)c1ccccc1 (configuration not stated)	.	.	-6.7	0.1
Cc1cccc(C(=O)Nc2nnc(-c3ccccc3C)s2)c1	.	.	.	0.25
O=C(CCNS(=O)(=O)c1ccc2[nH]c(=O)ccc2c1)NC1CCCc2ccccc21 (configuration not stated)	103.0	-3.6	45.0	-0.05
O=C(CCS(=O)(=O)c1ccccc1)N(Cc1ccccn1)c1nc2ccccc2s1	104.0	-5.5	71.0*	1.35
CCCCCc1ccc(C(=O)CCN(C)C)cc1	103.0	-1.6	73.0*	-0.8
CCN(C(=O)NC1(C(F)(F)F)Oc2ccc(Cl)cc2O1)C1CCCCC1 (configuration not stated)	100.0	-20.2	70.9*	0.2
Nn1c(CCC2CCCCC2)n[nH]c1=S	81.0*	-63.0	85.9*	-0.15
N#Cc1cccc(C(c2nnnn2Cc2ccccc2)N2CCCC2)c1 (configuration not stated)	99.0	29.2*	-0.8	0.5
O=C1C=CC(=NS(=O)(=O)c2cccs2)C=C1	.	.	.	-1.2
CC(=O)OC(OC(C)=O)C12C=CC(O1)C1C(=O)N(c3ccccc3-c3ccccc3)C(=O)C12 (configuration not stated)	98.0	-10.2	90.3*	-0.1
CCOc1ccccc1C(=O)NC(C(=O)OC)C(C)C (configuration not stated)	105.0	-25.7	9.9	-0.7
Cc1nn(-c2ccccc2)c2nc(-c3cccs3)cc(-c3nnco3)c12	101.0	-22.4	-5.9	-0.95
CCCNC(=O)CSc1nnc(C)o1	101.0	-9.0	11.6	-0.5
CCCNC(=O)c1cnn2c1NC(c1cccc(OC)c1)CC2C(F)(F)F (configuration not stated)	103.0	-14.7	-9.1	-1.1
C=CCN1C(=O)NC(=O)/C(=C/C=C/c2ccccc2)C1=O	100.0	-36.4	1.0	-0.2
O=C(NCC(=O)N1CCN(C2CCS(=O)(=O)C2)CC1)c1ccc2c(c1)OCO2 (configuration not stated)	101.0	-14.5	20.4	1.6
CCOc1ccccc1NC(=O)/C=C/C(N)=O	.	.	.	-0.8
COc1cc(C2CC(=O)N3CN(Cc4ccccc4)CSC3=C2C#N)cc(Br)c1O (configuration not stated)	101.0	-12.8	53.0	0.3
CCc1nc2cc(N)ccc2n1C	96.0	-39.0	88.4	0.15
CCOC(=O)c1c(-c2ccc(C)cc2)csc1NC(=O)c1cc(-c2ccc(Cl)cc2)on1	102.0	.	.	.
COC(=O)C(C(=O)OC)C(Nc1ccccc1)c1ccccc1 (configuration not stated)	25.0*	3.2	.	-0.1
SMILES	Polio RdRp inh	MenB inh	Mtb MbtI inh	AID504770
O=C(c1ccc2c(Cl)c3c(nc2c1)CCC3)N1CCC2(CC1)OCCO2	102.0	8.3	-4.9	-0.3
COc1ccc(C2C(C#N)=C(N)OC(C3CC3)=C2C#N)cc1 (configuration not stated)	104.0	-4.8	-21.1	-0.85
Cc1cccc(-c2nnc(C3CCN(S(=O)(=O)Cc4ccccc4)CC3)o2)c1	98.0	-62.8	71.8*	-0.5
CN1C(=O)C(=C/C=C/c2ccccc2)C(=O)N(C)C1=O	102.0	-41.9	82.2*	1.05
CC(O)c1nc2ccccc2n1Cc1ccc(Cl)cc1Cl (configuration not stated)	99.0	.	-8.4	0
CN(C)c1ccc(C2=CC=CC(=C3C=CC(=[N+](C)C)C=C3)O2)cc1	99.0	-53.3	84.2*	1
CCn1cc(C(=O)O)c(=O)c2cnc(N3CCN(C(=S)NCc4ccccc4)CC3)nc21	102.0	-17.7	-3.5	-3.35*
CCn1cc(C(=O)O)c(=O)c2cc(F)c(N3CCN(C(=O)c4ccc(F)cc4)CC3)cc21	102.0	-18.7	-94.0	-3.65*
